Compound activity (PubChem)
Nrf2 activator: activators of Nrf2 (ARE) signaling | hit rate 0.31% among 410,000 | Potency, µM (highest dose often 46.1 µM), inactives show at the highest dose activation, most hits filed as activators | AID 624171 | AREc32 ARE-luciferase reporter (MCF7-derived line), luminescence, 24 h; note: % of control where 0% means no effect; nearly all actives have a fitted effect of over 65% in size
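Quantitative high-throughput format: AREc32 reporter cells, 1000 per well, received compound by pin transfer and were incubated 24 hr at 37 deg C, 5% CO2, before Steady-Glo luminescence detection.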
TGFb inhibitor: inhibitors of TGF-b signaling; AID 588855; hit rate 1.2% among 410,000; Potency, µM (series often up to 46.1 µM), without a hit: at the top dose activity, negative = inhibition, most hits filed as inhibitors; HepG2 CAGA-GFP TGF-b/SMAD3 reporter, GFP fluorescence, 18 h; TGF-beta stimulated, 500 pg/mL final; note: % is set by controls: 0 for no effect and ±100 for the full control effect; nearly all actives have a fitted effect of over 65% in size
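TGF-beta reporter screen: HEPG2 CAGA-GFP, 1% FBS, 500 pg/mL TGF-beta final, 18 h; per-cell GFP summed per well; curves fitted and categorized by class.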
A549 tox: kills or reduces viability of A549 cells in Nrf2 counter-screen | A549 ARE-Fluc cells, CellTiter-Fluor viability, 18-24 h | Potency, µM (titrated, usually from 46 µM), inactives show at the highest dose activity change, negative = cytotoxicity, hits mostly inhibitors | hit rate 0.16% among 390,000; note: % is set by controls: 0 for no effect and ±100 for the full control effect
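A549 ARE_Fluc cells in 5% FBS OPTI-MEM were exposed to compounds in concentration-response for 18-24 h at 37 deg C. Viability was read by CellTiter-Fluor fluorescence (Ex 405/Em 525) after 30 min, before the luciferase read.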
Nrf2 inh: inhibitors of Nrf2 signaling. A549 ARE-Fluc reporter, luciferase luminescence, 18-24 h. Potency, µM (highest dose often 46 µM), without a hit: at the highest dose activity change, negative = inhibition, actives largely listed as inhibitors. hit rate 2.1% among 360,000. AID 504444; note: % is set by controls: 0 for no effect and ±100 for the full control effect; nearly all actives have a fitted effect of over 60% in size
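A549 ARE_Fluc cells, 5000/well, 5% FBS OPTI-MEM; compounds in dose-response, 18-24 h at 37 °C/5% CO2; CellTiter-Fluor viability read (Ex 405/Em 525), then BugLite luciferase luminescence = Nrf2 activity.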
HepG2 tox: HepG2 cytotoxicity, counter-screen for TGF-b inhibitors; HepG2 CAGA-GFP viability, ATP luminescence, 18 h; Potency, µM (highest dose often 46.1 µM), for inactives: top-dose activity change, negative = cytotoxicity, actives largely listed as cytotoxic; hit rate 0.76% among 410,000; AID 588856
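HepG2 CAGA-GFP cells (1000/well, DMEM with 1% FBS) received compound, then TGF-beta at 500 pg/mL final, and were incubated 18 hours at 37 degrees C. Viability was read by CellTiter-Glo luminescence. Media-only wells were set as complete cell-killing and DMSO as no toxicity.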
An asterisk follows results filed as active; ? = inconclusive; · = not tested or not shown; ! = repeats disagree. A selection: hits, their analogues and other compounds. The true share with any hit is near 3.6%. Calls come from the whole dose curve; as a rule, active = well fitted curve in the direction sought with a large enough effect; inconclusive = small, poorly fitted or top-dose-only effect, or another doubt; inactive = no such curve, though single readings can be large; an effect the other way counts as inactive or inconclusive. Potency is the fitted concentration of half-maximal effect.

SMILES | Nrf2 activator | TGFb inhibitor | A549 tox | Nrf2 inh | HepG2 tox
CCN(CC)C(=O)c1ccc(NC(=O)c2cc(S(=O)(=O)N3CCCCCC3)ccc2OC)cc1 | 0.0% | -18.7% | -3.9% | ? | 0.2%
Cc1ccsc1C(=O)C1CCCN(Cc2cnc(N3CCOCC3)s2)C1 (stereo not given) | 2.0% | 2.6% | ? | 18.4µM* | -1.1%
O=C(COc1ccccc1)c1cn(Cc2ccccc2)c2ccccc12 | 2.2% | 34.8% | ? | 29.5% | 5.0%
CCC1(CC)C(=O)NC(=O)N(CCc2ccccn2)C1=O | 0.8% | 0.0% | -1.3% | ? | -4.9%
CC1Cc2ccccc2N1Cc1cccc(S(=O)(=O)N(C)C)c1 (stereo not given) | 0.3% | -9.0% | -3.2% | ? | 5.5%
CCn1cc(C(=O)c2cccs2)c2ccccc21 | 5.4% | 9.3% | -1.2% | 7.4% | 43.4%
C[n+]1c(-c2ccccc2)c2cc(N)ccc2c2ccc(N)cc21 | -3.3% | 4.47µM* | ? | 1.84µM* | -16.7%
COC1=CC(=O)[C@]2(C=C1OC)OC[C@@H]1Oc3c(ccc4c3C=CC(C)(C)O4)C(=O)[C@@H]12 | 5.7% | -11.8% | -10.0% | 0.651µM* | -13.1%
Cc1c(N=Nc2c(O)n(Cc3ccccc3)c(=O)[nH]c2=O)c(=O)n(-c2ccccc2)n1C | -0.1% | -17.9% | 16.4µM* | 5.17µM* | -25.4%
O=C1C=C(N2CC2)c2ccccc2C1=O | -4.8% | 15.8µM* | · | · | -110.0%
Cc1cc(C)cc(NC(=O)Cn2cc(C(=O)c3cccs3)c3ccccc32)c1 | -0.5% | ? | -17.2% | 16.4µM* | -26.4%
Cc1nc2ccccc2c(=O)n1-c1ccncc1 | -0.9% | -0.5% | 0.8% | 10.8% | 5.3%
COc1cccc(CN(C)C[C@@H]2OCc3ccccc3-c3c(n(C)c4ccccc34)C(=O)N([C@@H](C)CO)C[C@H]2C)c1 | -5.2% | ? | · | · | 20µM*
CCc1ccc(-n2nc(C)c3c(C(=O)NCCc4ccc(OC)c(OC)c4)cc(C)nc32)cc1 | 6.8% | -7.8% | -12.8% | 23.1µM* | -18.1%
Cc1c(NS(=O)(=O)c2ccccc2)ccc([N+](=O)[O-])c1Cl | 4.1% | 11.2µM* | ? | 14.6µM* | -24.6%
Fc1ccc(C(OCCN2CCN(CCCc3ccccc3)CC2)c2ccc(F)cc2)cc1 | -3.4% | ? | ? | 23.1µM* | -79.0%
COC(=O)C1=C(c2ccc(Cl)c(C(F)(F)F)c2)C[C@@H]2CC[C@H]1N2C(=O)N1CCC(O)(c2ccc(Cl)cc2)CC1 | -0.1% | 14.1µM* | ? | 23.1µM* | -46.1%
Clc1cc(Cl)c(-c2cc(Cl)c(Cl)cc2Cl)cc1Cl | 0.3% | 2.0% | -1.6% | 23.6% | 0.4%
C=C1C(=O)O[C@@H]2C[C@@H](C)[C@H]3C=CC(=O)[C@]3(O)C[C@@H]12 | ? | 12.6µM* | -5.8% | -24.6% | -40.1%
Cc1cccc(C2=NCC(=O)N(CC(=O)NCc3ccco3)c3sc4c(c32)CCCC4)c1 | -0.4% | -18.4% | -19.0% | ? | -22.6%
O=P1(Oc2ccccc2)CC=CC(COC(c2ccccc2)(c2ccccc2)c2ccccc2)O1 (stereo not given) | · | 15.8µM* | ? | ? | -19.3%
COc1ccc(C(=O)Nc2ccc(S(=O)(=O)N(Cc3ccccc3)c3ccccc3)cc2)cc1 | 1.0% | -27.2% | -1.0% | 7.31µM* | -13.2%
Cc1oc(-c2ccc(Cl)cc2)nc1CS(=O)CC(=O)N1CCC2(CC1)OCCO2 (stereo not given) | 2.0% | -12.2% | · | -24.4% | -21.3%
O=C1c2ccccc2-c2cc3ccccc3cc21 | 3.16µM* | 4.2% | -1.6% | ? | -1.8%
CNC(=O)c1cccn(Cc2cc(C(F)(F)F)cc(C(F)(F)F)c2)c1=O | 6.6% | 4.3% | -18.6% | 5.17µM* | -1.2%
COc1ccc(C2=NCC(=O)N(CC(=O)NCc3ccco3)c3sc4c(c32)CCCC4)cc1 | 5.9% | -19.4% | ? | 20.6µM* | -15.9%
